From PubChem BioAssay
“And” between values parts separate entries of the source, which are not always exact repeats. Equal entries are not always repeated. The source made the active and inactive calls. Cut-off read from the data, not from the text of the source, unless noted: active = inhibition above about 80%; inactive = the rest.

Experiments:
[1] = LFS_MB_P medulloblastoma growth inhibition, cell-based, chromothripsis tumors, cisplatin or BGB combos (AID 1671449); settings: LFS_MB_P medulloblastoma cells;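 note: cells exposed for 96 hours; 0% = vehicle DMSO and 100% = killing by high DMSO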
[2] = HDN33 neuroblastoma growth inhibition, cell-based, chromothripsis tumors, cisplatin or BGB combos (AID 1671450); settings: HDN33 neuroblastoma cells, stronger effect = higher value;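 note: cells exposed to compound for four days; 0% = vehicle DMSO and 100% = cell killing by high DMSO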
[3] = ICB984 medulloblastoma cell growth inhibition, synergistic combos for chromothripsis tumors, cisplatin or BGB combos (AID 1671451; call rule not given here;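 note: cells exposed for 96 hours before readout; 0% = vehicle DMSO and 100% = killing by high DMSO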); settings: ICB984 medulloblastoma cells, drug combinations, stronger effect = higher value
[4] = LFS_MB_1R medulloblastoma cell growth inhibition, synergistic combos for chromothripsis tumors, cisplatin or BGB combos (AID 1671452); settings: LFS_MB_1R medulloblastoma cells, stronger effect = higher value;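 note: cells exposed for 96 hours before readout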
[5] = HTB85 osteosarcoma cell growth inhibition, synergistic combos for chromothripsis tumors, BGB or cisplatin IC20 combos (AID 1671453); settings: HTB85 osteosarcoma cells, drug combinations, stronger effect = higher value;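 note: cells exposed for 96 hours before readout; 0% = vehicle DMSO and 100% = high DMSO killing control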
[6] = CRL2098 osteosarcoma cell growth inhibition, synergistic combos for chromothripsis tumors, BGB or cisplatin IC20 combos (AID 1671454); settings: CRL2098 osteosarcoma cells, drug combinations, stronger effect = higher value;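 note: cells exposed for 96 h before readout; 0% = vehicle DMSO and 100% = killing by high DMSO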
[7] = HD-MB03 medulloblastoma cell growth inhibition, synergistic combos for chromothripsis tumors, BGB or cisplatin IC20 combos (AID 1671455; in the data active = inhibition above about 83%;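 note: 0% = vehicle DMSO and 100% = high DMSO as cytotoxic control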); settings: HD-MB03 medulloblastoma cells, stronger effect = higher value
[8] = UWB1.289 ovarian carcinoma cell growth inhibition, synergistic combos for chromothripsis tumors, BGB or cisplatin combos (AID 1671456); settings: UWB1.289 ovarian carcinoma cells, stronger effect = higher value;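 note: cells exposed to compound for four days; 0% = vehicle DMSO and 100% = killing by high DMSO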
[9] = LFS_MB_2R medulloblastoma cell growth inhibition, synergistic combos for chromothripsis tumors, cisplatin combos (AID 1671457); settings: LFS_MB_2R medulloblastoma cells, stronger effect = higher value;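 note: cells exposed to compound for four days before readout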
[10] = MDA-MB-436 breast carcinoma cell growth inhibition, synergistic combos for chromothripsis tumors, BGB or cisplatin combos (AID 1671458; call rule not given here;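 note: cells exposed for 96 hours; 0% = vehicle DMSO and 100% = killing by high DMSO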); settings: MDA-MB-436 breast carcinoma growth inhibition, drug combinations, stronger effect = higher value
[11] = UWB1.289_BRCA1 ovarian cancer growth, cell-based, BGB or cisplatin combinations (AID 1671459); settings: UWB1.289 BRCA1 ovarian carcinoma, drug combinations, stronger effect = higher value
[12] = human astrocyte viability loss, single and combined drugs, cytotoxicity control for chromothriptic childhood tumor combination screen, cell-based, BGB or cisplatin IC20 combos (AID 1671460); settings: Human astrocytes, drug combinations, stronger effect = higher value;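 note: cells exposed to compounds for 96 hours before viability readout; 0% = vehicle and 100% = killing control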
[13] = growth inhibition of BT084 medulloblastoma cells, cell-based, ICGC_MB145, cisplatin and BGB IC40 combos (AID 1671461); settings: drug combinations, stronger effect = higher value;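 note: cells exposed to drugs for 96 hours; 0% = vehicle DMSO and 100% = high DMSO full killing control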
[14] = growth inhibition of RCMB18 medulloblastoma cells, cell-based, cisplatin and BGB IC40 combos (AID 1671462); settings: stronger effect = higher value;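 note: cells exposed to compound for four days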
[15] = growth inhibition of CRL1545 osteosarcoma cells, cell-based, cisplatin and BGB IC20 combos (AID 1671464); settings: stronger effect = higher value;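 note: cells exposed to compound for 96 hours before readout; 0% = vehicle DMSO and 100% = high DMSO killing control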
[16] = measured here: combination with BGB IC40, at 0.05 µM
[17] = measured here: with BGB IC20 combination, at 0.5 µM
[18] = measured here: with cisplatin IC20 combination, at 0.5 µM
[19] = measured here: combination with cisplatin, at 0.5 µM
[20] = measured here: combination with cisplatin, at 5 µM

SMILES: O=c1[nH]c(=S)[nH]c(/N=C/c2ccccc2)c1N=Cc1ccccc1
- inhibition ([1]; at 0.5 µM, stronger effect = higher value): 10.8% (inactive) and -1.11% (inactive)
- inhibition ([1]; measured here: combination with BGB IC20, at 0.005 µM): 7.44% and 1.3%
- inhibition ([1]; measured here: combination with BGB IC40, at 0.005 µM): -16.5% and -26.2%
- inhibition [1, 16]: 0.419% and 2.63%
- inhibition ([1]; measured here: combination with cisplatin, at 0.5 µM, stronger effect = higher value): 24.4% and -35.7%
- inhibition ([1]; measured here: combination with cisplatin, at 5 µM, stronger effect = higher value): -12.6% and -19.3%
- inhibition ([2]; BGB combo, at 5 µM): -34% and -42.2%
- inhibition ([2]; at 0.5 µM): -32.1% (inactive) and -19.5% (inactive)
- inhibition ([2]; cisplatin combo, at 5 µM): -21.4% and -48.2%
- inhibition [2, 17]: -30.4% and -16.3%
- inhibition [2, 18]: -42.2% and -15.7%
- inhibition ([2]; single agent, at 5 µM): -37.4% and -37%
- inhibition ([3]; BGB IC20 combo, at 0.005 µM): 1.63% and -15.3%
- inhibition ([3]; BGB IC40 combo, at 0.005 µM): -50.4% and 4.14%
- inhibition ([3]; BGB IC40 combo, at 0.05 µM): -19.4% and -32.8%
- inhibition ([3]; at 0.5 µM): -11.2% (inactive) and -6.96% (inactive)
- inhibition ([3]; cisplatin combo, at 0.05 µM): -22.8% and -39.7%
- inhibition ([3]; cisplatin combo, at 0.5 µM): -24.4% and 3.72%
- inhibition ([3]; cisplatin combo, at 5 µM): -19.7% and -8.53%
- inhibition ([3]; measured here: 5 uM single agent, at 5 µM): -28.4% and -9.24%
- inhibition ([4]; at 0.5 µM): -24.3% (inactive) and -5.83% (inactive)
- inhibition [4, 16]: -16.1% and -5.8%
- inhibition [4, 19]: -52.1% and -29.6%
- inhibition [4, 20]: -67.9% and -16.8%
- inhibition ([5]; at 0.5 µM): -24.2% (inactive) and -31.7% (inactive)
- inhibition ([5]; measured here: with BGB IC20, at 0.5 µM): -36.7% and -29.2%
- inhibition ([5]; measured here: with BGB IC20, at 5 µM): -72.3% and -10.6%
- inhibition ([5]; measured here: with cisplatin IC20, at 0.5 µM): -17.7% and -30.3%
- inhibition ([5]; measured here: with cisplatin IC20, at 5 µM): -46.1% and -5.16%
- inhibition ([5]; single agent, at 5 µM): -26.4% and -23.9%
- inhibition ([6]; at 0.5 µM): -71.1% (inactive) and -62.3% (inactive)
- inhibition ([6]; measured here: combination with BGB at IC20, at 0.5 µM): -91.5% and -60.8%
- inhibition ([6]; measured here: combination with cisplatin at IC20, at 0.5 µM): -66.2% and -85.1%
- inhibition ([7]; at 0.5 µM): -16.3% (inactive) and -12.6% (inactive)
- inhibition ([7]; measured here: combo with BGB at IC20, at 0.5 µM): -14.6% and -13.1%
- inhibition ([7]; measured here: combo with cisplatin at IC20, at 0.5 µM): -24.1% and -18.2%
- inhibition ([8]; at 0.5 µM): -10.1% (inactive) and -11.6% (inactive)
- inhibition ([8]; measured here: inhibition with BGB combination, at 0.05 µM): -8.71% and -6.64%
- inhibition ([8]; measured here: inhibition with cisplatin combination, at 0.05 µM): -18.2% and -17.6%
- inhibition ([9]; at 0.5 µM): -2.17% (inactive) and -7.03% (inactive)
- inhibition [9, 19]: 4.09% and -15.4%
- inhibition [9, 20]: -75.4% and -34.5%
- inhibition ([10]; at 0.5 µM): -13.4% (inactive) and -8.5% (inactive)
- inhibition ([10]; measured here: BGB combination, at 0.5 µM): -4.77% and -3.51%
- inhibition ([10]; measured here: BGB combination, at 5 µM): -0.125% and 9.68%
- inhibition ([10]; measured here: cisplatin combination, at 0.5 µM): -26% and -20.1%
- inhibition ([10]; measured here: cisplatin combination, at 5 µM): -13.5% and -24.6%
- inhibition ([11]; BGB combination, concentration series, at 5 µM): -20.1% and -21%
- inhibition ([11]; at 0.5 µM): -11.1% (inactive) and -17.6% (inactive)
- inhibition ([11]; cisplatin combination, concentration series, at 5 µM): -0.543% and -15.8%
- inhibition ([12]; at 0.5 µM): -14.7% (inactive) and -11.3% (inactive)
- inhibition ([12]; measured here: combo with BGB IC20, at 0.5 µM): -6.75% and -6.18%
- inhibition ([12]; measured here: combo with cisplatin IC20, at 0.5 µM): -39.7% and -17.5%
- inhibition ([13]; at 0.5 µM): -0.252% (inactive) and 5.93% (inactive)
- inhibition ([13]; cisplatin combination, at 0.5 µM): -5.14% and -7.54%
- inhibition ([13]; cisplatin combination, at 5 µM): -2.96% and -198%
- inhibition ([13]; measured here: BGB IC40 combination 0.05 uM, at 0.05 µM): 11.6% and -6.05%
- inhibition ([13]; single agent, at 5 µM): -8.91% and -10.5%
- inhibition ([14]; at 0.5 µM): -27.2% (inactive) and -2.36% (inactive)
- inhibition ([14]; cisplatin combo, at 5 µM): -73.6% and -65.6%
- inhibition ([14]; measured here: BGB IC40 combination, at 0.05 µM): -4.14% and 6.35%
- inhibition [14, 19]: -76.9% and 2.66%
- inhibition ([14]; single agent, at 5 µM): -10.2% and -0.506%
- inhibition ([15]; at 0.5 µM): -63.6% (inactive) and -4.77% (inactive)
- inhibition [15, 17]: -46.4% and -22.1%
- inhibition [15, 18]: -76% and 2.34%
- inhibition ([15]; single agent, at 0.05 µM): -68.7% and -41.2%
- inhibition ([15]; single agent, at 5 µM): -27.1% and -36.4%
